Screening results deposited in PubChem BioAssay by University of Kansas High Throughput Screening Laboratory.
Sampled rows, rich in hits. Any-hit rate of the full collection: about 3.6%.
Pf apPOL block: Pf-apPOL DNA polymerase inhibition. Recombinant Pf-apPOL, molecular beacon fluorescence, 1.5 h. inhibition, % at 10 µM. 210,000 compounds, 0.25% hits. AID 1794808
mHTT-CaM PPI inh: disrupts binding of mutant huntingtin to calmodulin. AlphaScreen His-mHTT/GST-CaM binding, luminescence. inhibition, % at 15 µM. 190,000 compounds, 3.6% hits. AID 1671202
Hits are given with their value; n = inactive; x = no result given; ! = a repeat was not active. Rule as the data show it: active = inhibition above about 50%; inactive = the rest.

SMILES	Pf apPOL block	mHTT-CaM PPI inh
Cc1ccc(-n2nc3c(c2NC(=O)C24CC5CC(CC(C5)C2)C4)CS(=O)(=O)C3)cc1	n	n
CC[C@@H]1C(c2cccc(C)c2)=NN(c2ccc(Br)cc2)[C@H]1C(=O)N1CCOC1=O	n	66
COc1ccc(CNC(=O)c2nc(-c3ccc(C)cc3)n3c2CCCCC3)cc1	n	54
CCCN1CCN(c2ncc3c(n2)CCN(Cc2cc(Br)cs2)C3)CC1	n	n
CCCC1=C(C(=O)OCC)C(c2ccc(OC)c(OC)c2)C(C#N)=C(N)O1 (stereo unspecified)	n	n
O=C(NCc1cc(F)cc(F)c1)C1CCc2sc(C(=O)N3CCCC3)cc2C1 (stereo unspecified)	n	n
Cc1ccc(CN(Cc2cccnc2)C(=O)Nc2ccc(Cl)c(Cl)c2)cc1	n	81
Cc1cc(Cl)ccc1NC(=O)N1CC2CC1CC2NS(=O)(=O)c1ccccc1 (stereo unspecified)	n	n
CCCn1ccc2sc(C)c(C(=O)N3CCN(c4ccc(F)cc4)CC3)c2c1=O	n	60.4
CCOC(=O)N1CCN(C(c2cccs2)c2c(O)cc(C)n(CC)c2=O)CC1 (stereo unspecified)	n	n
Cc1ccc(-c2ccc(CN3C(C)C(=O)N(Cc4cn(CCC5OCCO5)nn4)CCS3(=O)=O)cc2)cc1 (stereo unspecified)	n	n
Cc1ccc(/C=C2\N=C(c3cccc(I)c3)OC2=O)o1	n	n
CSc1ccc(C2Oc3nc(SC)nnc3-c3ccccc3N2C(C)=O)cc1 (stereo unspecified)	n	n
O=C(Cc1nc(-c2ccccn2)n[nH]1)Nc1ccc(F)cc1F	n	97
Cc1ccccc1C(=O)NCCSc1c(C)[nH]c2ccccc12	n	n
O=C(NCc1ccncc1)c1cccc(N2CCNC(c3ccccc3)C2)n1 (stereo unspecified)	n	n
CCCC(=O)Nc1ccc(NC(=O)c2cc(Cl)ccc2Cl)cc1	n	n
CCSC1=C(C#N)C(Cc2ccccc2)C2=C(CCCC2=O)N1 (stereo unspecified)	n	n
Cc1cc(C)c(S(=O)(=O)Nc2ncccn2)c(C)c1	n	n
CC(C)S(=O)(=O)NCCS(=O)(=O)N1CCc2ccccc21	n	n
OC[C@@H]1[C@@H](c2ccc(Cl)cc2)C(c2ccc(F)cc2)=NN1c1ccccc1	n	72
O=C(O)C#Cc1ccc([N+](=O)[O-])cc1	n	n
COc1cccc(NCc2ccc([N+](=O)[O-])s2)c1	n	n
CCN(CC)Cc1c(O)ccc2c1OC(=Cc1ccc(C)cc1)C2=O	n	n
CNC(=O)C(C)SCc1ccccc1 (stereo unspecified)	n	n
SMILES	Pf apPOL block	mHTT-CaM PPI inh
CC(C)(CN1CCN(CCC#N)CC1)NS(=O)(=O)c1ccc(Cl)cc1	n	n
O=C(NCc1ccncc1)c1cn2ccccc2n1	n	n
O=C1NC(=O)C(=Cc2cccn2-c2ccccc2)C(=O)N1	n	n
O=C(C1CCN(c2nc3ccc(-c4ccsc4)nc3s2)CC1)N1CCCC1	n	n
Cc1ccnc(N2CCCC(C(=O)N3CCN(c4ncccn4)CC3)C2)n1 (stereo unspecified)	n	n
CC1C[N+](C)(CC(O)COc2ccc(C34CC5CC(CC(C5)C3)C4)cc2)CC(C)O1 (stereo unspecified)	n	50.6
Cc1ccccc1OCC(=O)Nc1ncc(Cc2ccc(Br)cc2)s1	n	n
O=[N+]([O-])C(/C=C(\Cl)[N+](=O)[O-])=C(Nc1ccccc1)Nc1ccccc1	n	63
Cn1nc(C(=O)NCc2ccccc2)c2c1CCN(C(=O)Cc1ccc(F)cc1)C2	n	78
COC(=O)c1ccc(C(=O)NCC2CCN(c3ncccn3)CC2)cc1	n	n
COc1ccc(CN2CCc3nc(N4CCN(c5ncccn5)CC4)ncc3C2)cc1	n	100
CCOc1ccc(OCCOCCn2cnc3ccccc3c2=O)cc1	n	n
O=C1CC(c2ccc3c(c2)OCO3)CC2=C1C(c1ccc3c(c1)OCO3)Nc1ccccc1N2 (stereo unspecified)	n	n
CCOc1cc(CN2CCOCC2)ccc1OC	n	n
O=C(C1CC1)N1CCCC1c1nc2cc(-c3ccccc3F)ccc2o1 (stereo unspecified)	n	n
O=C(Nc1ccc(Oc2ccccc2)cc1)c1ccncc1	n	n
COc1cccc(CNC(=O)C2CCCN(c3cnn(C)c(=O)c3)C2)c1 (stereo unspecified)	n	n
O=C(Cc1nc(-c2ccccc2)n[nH]1)Nc1ccccc1	n	n
Cc1ccccc1S(=O)(=O)N1CCC(Cc2nc3cccnc3n2CC(C)C)C1 (stereo unspecified)	n	n
COc1cc(CN2CCc3nc(Nc4ccccc4)ncc3C2)ccc1OC(C)C	n	57
COc1cc(NC(=O)c2cc(OC)c(OC)cc2[N+](=O)[O-])c(OC)cc1Cl	n	n
COc1ccc(Nc2ncc3c(n2)CCN(Cc2ccc4c(c2)OCCO4)C3)cc1	n	60.5
CN(CCO)CC1COCCN1C(=O)CC1CCCCC1 (stereo unspecified)	n	n
O=C(NCCCNc1ccc([N+](=O)[O-])cc1C(F)(F)F)c1ccco1	n	n
N#CC1=C(N)OC2=C(C(=O)CC(c3ccccc3)C2)C1C1CCCCC1 (stereo unspecified)	50.6!	59.6!
SMILES	Pf apPOL block	mHTT-CaM PPI inh
CC(C)n1c(=O)c(N2CCN(C(=O)c3cc(-c4ccccc4)n[nH]3)CC2)nc2ccncc21	n	50.3
O=c1oc2ccc(Cl)cc2cc1-c1nc2ccccc2[nH]1	n	n
CC(=O)Oc1ccc2c(c1)OC(=Cc1ccc(C(C)C)cc1)C2=O	n	n
O=C(Cc1c[nH]c2ccccc12)N(CC1CCCO1)C1(C(=O)NC2CCCC2)CCCCC1 (stereo unspecified)	n	67
CCCc1nc2c(c(=O)n1CC(=O)Nc1ccc(C)cc1F)CCN(Cc1ccccc1)C2	n	n
CCOc1cc2c(c([N+](=O)[O-])c1)NC(c1ccc([N+](=O)[O-])cc1)C1CC=CC21 (stereo unspecified)	n	50
Cc1ccc(-c2nc(C=Nc3ccc(Cl)cc3C)c(O)o2)cc1	n	n
COCCN=C1Nc2ccccc2NC12CCCN(C(=O)Nc1cc(F)cc(F)c1)C2 (stereo unspecified)	n	100.1
Cc1ccc(-c2cc(C(=O)Nc3cccnc3)c3ccccc3n2)o1	n	n
O=C(CC(c1ccccc1)c1ccccc1)Oc1coc(CSc2ncccn2)cc1=O	n	99
CS(=O)(=O)c1ccc(-c2cccc(NC(=O)c3ccccc3C(F)(F)F)c2)nn1	n	n
COc1ccc(-c2nnc(SCc3nc4ccccc4[nH]3)n2-c2ccccc2)cc1OC	n	n
O=C(Cc1ccccc1Cl)NCC(O)C1CCCCC1 (stereo unspecified)	n	n
O=C(NC1CCCCC1)C1c2ccccc2C(=O)N1C1CCCCC1 (stereo unspecified)	n	n
c1ccc2c(N3CCN(c4ncnc5ccccc45)CC3)ncnc2c1	56.8	n
Cc1ccc(NS(=O)(=O)c2cccc3c2C(=O)c2ccccc2C3=O)c(C)c1	n	57
CCc1ccc(CNC(=O)c2ccc3[nH]c4c(c3c2)CN(C(C)=O)CC4)cc1	n	n
Cc1cccc(NC(=O)CSc2nnc(NC(=O)CN(C)S(C)(=O)=O)s2)c1C	n	n
COCc1noc(C2CCCCN2C(=O)Cc2ccccc2Cl)n1 (stereo unspecified)	n	n
CN(C)c1ccc(C(=O)N2CCC(c3ccncc3)CC2)cc1	n	n
CCOC(=O)COc1ccc2c(c1)OC(=Cc1ccc(OC)cc1OC)C2=O	n	n
O=S1(=O)N[C@@H](Cc2ccccc2)COc2cccc(N3CCN(Cc4ccccc4F)CC3)c21	n	89
O=C(Nc1cccc(F)c1)Nc1nccn(-c2ccc(F)cc2)c1=O	n	n
CC(Cl)C(=O)Nc1c(-c2ccc(C(F)(F)F)cc2)nc2ccccn12 (stereo unspecified)	n	55
